Assay results published in PubChem BioAssay (NCATS).
The source made the active and inactive calls. A call without a number means that no potency is given here. The call rests on the fitted dose curve; in most records, active means well fitted inhibition curve with a large enough effect; inconclusive means small, poorly fitted or top-dose-only effect; inactive means no such curve, though single readings can be large or run the other way.

Target: Pyruvate kinase (Leishmania mexicana) (UniProt Q27686)
Sequence (Q27686 2-499 E452W): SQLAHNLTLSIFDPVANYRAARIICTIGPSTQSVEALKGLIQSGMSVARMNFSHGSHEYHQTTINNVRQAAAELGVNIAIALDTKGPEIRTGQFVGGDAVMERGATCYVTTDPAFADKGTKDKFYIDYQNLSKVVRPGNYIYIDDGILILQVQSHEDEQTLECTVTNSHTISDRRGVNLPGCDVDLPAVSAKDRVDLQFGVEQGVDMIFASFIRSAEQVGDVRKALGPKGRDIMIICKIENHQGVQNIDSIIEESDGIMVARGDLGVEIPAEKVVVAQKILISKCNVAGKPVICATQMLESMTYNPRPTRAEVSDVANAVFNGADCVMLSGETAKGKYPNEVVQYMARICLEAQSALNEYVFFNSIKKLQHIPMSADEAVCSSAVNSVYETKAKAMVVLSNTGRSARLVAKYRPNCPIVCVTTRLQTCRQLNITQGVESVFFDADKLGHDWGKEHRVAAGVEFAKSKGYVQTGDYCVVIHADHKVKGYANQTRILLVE
Experiment: qHTS Validation Assay for Inhibitors of Leishmania Mexicana Pyruvate Kinase (AID 945)
Settings: purified L. mexicana pyruvate kinase, enzyme activity, E451W mutant enzyme; series mostly up to 57.5 µM
From the text: NIH Molecular Libraries Screening Centers Network [MLSCN]
NIH Chemical Genomics Center [NCGC]
PI names: Malcom Walkinshaw, Hugh Morgan and Linda Gilmore
University of Edinburgh, Edinburgh, UK
Species of Leishmania are responsible for a wide spectrum of diseases throughout the tropics and subtropics, ranging from self-healing ulcers to highly disfiguring lesions and serious, often lethal visceral diseases, such as kala-azar. In Leishmania spp. it has been shown that both sugar uptake and gluconeogenesis are necessary to synthesize sufficient hexose-phosphate required for the production of glycoconjugates and the intracellular polysaccharide mannan which are essential for both replication and virulence of the parasites. Therefore, most of the enzymes participating in glycolysis and gluconeogenesis are expected to be essential (Naderer et al., 2006). The assay described here targets pyruvate kinase from Leishmania mexicania (LmPYK) that was obtained as a highly purified preparation from the University of Edinburgh (E451W mutant was provided). A 1536 well assay protocol was set up and validated by screening the LOPAC library in triplicate as an eight point concentration-titration series using the qHTS platform developed at the NCGC.
NCGC Assay Protocol Summary:
Three uL of substrate mix (final concentrations, 50 mM imidazole pH 7.2, 50 mM KCl, 7 mM MgCl2, 0.5 mM PEP, 0.1 mM ADP, 0.01% Tween 20, 0.05% BSA) was dispensed into white solid medium binding Greiner 1536 well plates. 23 nL of compound were delivered by a pin tool and 1 uL of enzyme mix (final concentration, 0.2 nM LmPYK, 50 mM imidazole pH 7.2, 0.05% BSA) was added. Plates were covered with stainless steel gasket-lined lids and incubated at room temperature for 1 hour. Two uL of detection and kinase stop mix (PKLight, Lonza) was added, and luminescence read by a ViewLux (Perkin Elmer) at 2 second exposure/plate using 2x binning. Controls on each plate were as follows: column 1, sixteen-point titration (1:2 dilutions) in duplicate the LmPK activator LOPAC-C8145 beginning at 57 uM final concentration; column 2, sixteen-point titration (1:2 dilutions) in duplicate activator LOPAC-S4063 beginning at 57 uM final concentration; column 3, column 4 DMSO only. Data were normalized to the neutral control (column 3).
Potency means the concentration at half of the fitted maximal effect.

Row | Compound | Potency
1 | C/C=C(\C)C(=O)O[C@@H]1C(C)=C2[C@H]([C@@H]1OC(=O)CCCCCCC)[C@@](C)(OC(C)=O)C[C@@H](OC(=O)CCC)[C@@]1(O)[C@H]2OC(=O)[C@]1(C)O | inactive
2 | CN1[C@@H]2CC[C@H]1CC(O[C@@H](c1ccccc1)c1ccccc1N)C2 (some centres not stated) | inactive
3 | NC(=O)c1ccc(OC[C@H](O)CN2CC=C(c3ccc(F)cc3)CC2)cc1 | inactive
4 | CC[C@H](CO)NC(=O)[C@@H]1C=C2c3cccc4[nH]cc(c34)C[C@@H]2N(C)C1 | inactive
5 | C[C@@H](Cc1ccc2c(c1)OC(C(=O)O)(C(=O)O)O2)NC[C@H](O)c1cccc(Cl)c1 | inactive
6 | C[N+]1(C)CCO[C@@](O)(c2ccc(-c3ccc([C@]4(O)C[N+](C)(C)CCO4)cc3)cc2)C1 | inactive
7 | C=CCN1CC[C@]23c4c5ccc(O)c4O[C@@H]2C(=O)CC[C@@]3(O)[C@H]1C5 | inactive
8 | C=CCN1CCc2cccc3c2[C@@H]1Cc1ccc(O)c(O)c1-3 | inactive
9 | CC(C)[C@@H]1NC(=O)[C@H](CCCCN)NC(=O)[C@H](Cc2c[nH]c3ccccc23)NC(=O)[C@H](Cc2ccc(O)cc2)NC(=O)[C@H](C)N(C)C(=O)[C@H](Cc2ccccc2)NC1=O | inactive
10 | N[C@@H](Cc1cc(O)c(O)cc1O)C(=O)O | inactive
11 | COc1ccc2c(c1)[C@]13CCCC[C@@H]1[C@H](C2)N(C)CC3 | inactive
12 | CC(C)n1cc2c3c(cccc31)[C@@H]1C[C@H](C(=O)O[C@@H](C)[C@H](C)O)CN(C)[C@H]1C2 | inactive
13 | O[C@@H]1CCCC[C@H]1N1CCC(c2ccccc2)CC1 | inactive
14 | Ic1ccccc1CN[C@@H]1C2CCN(CC2)[C@H]1C(c1ccccc1)c1ccccc1 | inactive
15 | CN[C@@H](C)[C@@H](O)c1ccccc1 | 10 µM (active)
16 | COC[C@H]1OC(=O)c2coc3c2[C@@]1(C)C1=C(C3=O)[C@H]2CCC(=O)[C@@]2(C)C[C@H]1OC(C)=O | inactive
17 | Oc1cc2c(cc1O)[C@H]1c3ccccc3CN[C@@H]1CC2 | inactive
18 | CCCN1CCC[C@H](c2cccc(C#N)c2)C1 | inactive
19 | CCCC[N+]1(C)[C@@H]2CC(OC(=O)[C@@H](CO)c3ccccc3)C[C@H]1[C@H]1O[C@H]12 (some centres not stated) | inactive

Row | Compound | Potency
20 | CCCCCCCCCCCCCC(=O)O[C@H]1[C@@H](C)[C@@]2(O)[C@@H](C=C(CO)C[C@]3(O)C(=O)C(C)=C[C@@H]23)C2C(C)(C)[C@]21OC(C)=O (some centres not stated) | inactive
21 | CCN(CC)C(=O)N[C@H]1C[C@H]2c3cccc4[nH]cc(c34)C[C@@H]2N(C)C1 | inactive
22 | Oc1ccc2c3c1O[C@@H]1[C@@H](O)CC[C@]4(O)[C@H](C2)N(CC2CCC2)CC[C@@]314 | inactive
23 | CC(C)(O)[C@H]1[C@H]2OC(=O)[C@@H]1[C@]1(O)C[C@H]3O[C@]34C(=O)O[C@H]2[C@]14C (tested in a mixture with another compound) | inactive
24 | C[C@]1(C(=O)O)[C@@H]2CC[C@@H](O2)[C@@]1(C)C(=O)O | inactive
25 | N[C@@H]1CCc2cc(O)c(O)cc2C1 | inactive
26 | CC(C)(C)NC[C@H](O)c1ccccc1Cl | inactive
27 | C[C@@H]1O[C@@H](O[C@H]2C[C@@H](O)[C@]3(CO)[C@@H]4[C@@H](O)C[C@]5(C)[C@H]([C@@H]6COC(=O)C6)CC[C@@]5(O)[C@H]4CC[C@@]3(O)C2)[C@H](O)[C@H](O)[C@@H]1O | inactive
28 | C[C@@H]1O[C@@H](O[C@H]2C[C@@H](O)[C@]3(CO)[C@@H]4[C@@H](O)C[C@]5(C)[C@H](C6=CC(=O)OC6)CC[C@@]5(O)[C@H]4CC[C@@]3(O)C2)[C@H](O)[C@H](O)[C@@H]1O | inactive
29 | CCN1C[C@]2(C)CC[C@@H](O)[C@]34[C@@H]5CC6[C@@H](OC)C[C@@](O)([C@H]5[C@@H]6O)[C@@H](C[C@@H]23)[C@H]14 | inactive
30 | C[C@H](N[C@@H](C)CCc1ccccc1)[C@H](O)c1ccc(O)cc1 | inactive
31 | CC[C@H](CO)NC(=O)[C@@H]1C=C2c3cccc4c3c(cn4C)C[C@@H]2N(C)C1 | inactive
32 | C[C@]12Cc3cn4c(nc3C=C1CC[C@H]1[C@@H]2CC[C@@]2(C)[C@H]1CC[C@@]2(O)C#N)nc1ccccc14 | inactive
33 | CCCN1CCc2cccc3c2[C@@H]1Cc1ccc(O)c(O)c1-3 | inactive
34 | C=CCN1CC[C@@]23CCCC[C@@H]2[C@@H]1Cc1ccc(O)cc13 | inactive
35 | C[C@H](N)c1cccc(Cl)c1Cl | inactive
36 | C=CCN1C[C@@H](C)N([C@H](c2ccc(C(=O)N(CC)CC)cc2)c2cccc(OC)c2)C[C@H]1C | inactive
37 | O=[N+]([O-])c1ccc(O[C@H]2O[C@@H](CO)[C@@H](O)[C@@H](O)[C@@H]2F)c([N+](=O)[O-])c1 | inactive
